# Where “and” joins values, the source holds several entries; their conditions need not be identical. Identical values can stand only once. Hit rate of the full screen: of about 5,500 compounds, about 2,000 (36%) were called active. Not shown: some 18% with an inconclusive outcome. The list shows a part of the results. A number with no mark means an inactive call. Cut-off read from the data, not from the text of the source: active = normalized growth mostly below about 0.91 (no sharp cut-off); inconclusive = no clear call, values can overlap the other calls; inactive = mostly above about 0.92.
# Assay: chemical genetic growth profiling, strain panel (AID 1159580);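 note: tested at 20 µM; growth read once vehicle control cultures reached saturation at 30 °C; 1 = growth at the plate median or of vehicle wells; lower values mean less growth of the strain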
# Conditions: S. cerevisiae deletion strains, growth OD
structure (smiles),measurement,setting,value
CN[C@@H]1C(O)[C@@H](O[C@@H]2[C@@H](O)[C@H](O[C@H]3OC(CN)=CC[C@H]3N)[C@@H](N)C[C@H]2N)OC[C@]1(C)O (some centres undefined),normalized growth,"locus YAL013W, strain DEP1, active compounds read low",1.02
same,normalized growth,"locus YAL021C, strain ccr4, active compounds read low",1.01
same,normalized growth,"locus YAL026C, strain drs2, active compounds read low",0.99
same,normalized growth,"locus YAL030W, strain snc1, active compounds read low",1.01
same,normalized growth,"locus YBL061C, strain skt5, active compounds read low",1.01
same,normalized growth,"locus YBR009C, strain hhf1, active compounds read low",0.968
same,normalized growth,"locus YBR021W, strain FUR4, active compounds read low",1.02
same,normalized growth,"locus YBR023C, strain chs3, active compounds read low",1.01
same,normalized growth,"locus YBR171W, strain sec66, active compounds read low",1.02
same,normalized growth,"locus YBR229C, strain ROT2, active compounds read low",1.02
same,normalized growth,"locus YBR231C, strain swc5, active compounds read low",1.02
same,normalized growth,"locus YBR279W, strain paf1, active compounds read low",1
same,normalized growth,"locus YCL011C, strain gbp2, active compounds read low",1
same,normalized growth,"locus YCL016C, strain dcc1, active compounds read low",0.997
same,normalized growth,"locus YCL029C, strain bik1, active compounds read low",0.997
same,normalized growth,"locus YCL061C, strain MRC1, active compounds read low",1.03
same,normalized growth,"locus YCL069W, strain vba3, active compounds read low",1.01
same,normalized growth,"locus YCR088W, strain abp1, active compounds read low",1.01
same,normalized growth,"locus YDL005C, strain med2, active compounds read low",1.01
same,normalized growth,"locus YDL035C, strain GPR1, active compounds read low",1.02
same,normalized growth,"locus YDL040C, strain nat1, active compounds read low",1.01
same,normalized growth,"locus YDL074C, strain BRE1, active compounds read low",1.08
same,normalized growth,"locus YDL101C, strain DUN1, active compounds read low",1.04
same,normalized growth,"locus YDL134C, strain PPH21, active compounds read low",1.02
same,normalized growth,"locus YDL185W, strain tfp1, active compounds read low",1
same,normalized growth,"locus YDL192W, strain arf1, active compounds read low",0.995
same,normalized growth,"locus YDR001C, strain nth1, active compounds read low",1.02
same,normalized growth,"locus YDR069C, strain doa4, active compounds read low",1.02
same,normalized growth,"locus YDR101C, strain arx1, active compounds read low",0.987
same,normalized growth,"locus YDR137W, strain rgp1, active compounds read low",0.998
same,normalized growth,"locus YDR150W, strain NUM1, active compounds read low",1.02
same,normalized growth,"locus YDR159W, strain sac3, active compounds read low",0.989
same,normalized growth,"locus YDR162C, strain NBP2, active compounds read low",1.03
same,normalized growth,"locus YDR195W, strain ref2",1.03
same,normalized growth,"locus YDR297W, strain sur2, active compounds read low",1.02
same,normalized growth,"locus YDR334W, strain swr1, active compounds read low",1.02
same,normalized growth,"locus YDR335W, strain msn5, active compounds read low",1.01
same,normalized growth,"locus YDR388W, active compounds read low",0.985
same,normalized growth,"locus YDR392W, strain spt3, active compounds read low",0.959
same,normalized growth,"locus YDR502C, strain sam2, active compounds read low",1.01
same,normalized growth,"locus YEL003W, strain gim4, active compounds read low",1.01
same,normalized growth,"locus YEL037C, strain rad23, active compounds read low",1.02
same,normalized growth,"locus YEL061C, strain CIN8 (second series), active compounds read low",1.02
same,normalized growth,"locus YEL061C, strain CIN8, active compounds read low",1.07
same,normalized growth,"locus YER015W, strain faa2, active compounds read low",1.02
same,normalized growth,"locus YER016W, strain bim1, active compounds read low",0.979
same,normalized growth,"locus YER110C, active compounds read low",0.96
same,normalized growth,"locus YER111C, strain swi4, active compounds read low",1.02
same,normalized growth,"locus YER155C, strain BEM2 (second series), active compounds read low",0.996
same,normalized growth,"locus YER155C, strain BEM2, active compounds read low",1
same,normalized growth,"locus YER167W, strain BCK2, active compounds read low",1.02
same,normalized growth,"locus YFR010W, strain ubp6, active compounds read low",1.03
same,normalized growth,"locus YGL078C, strain dbp3, active compounds read low",0.985
same,normalized growth,"locus YGL086W, strain mad1, active compounds read low",0.994
same,normalized growth,"locus YGL167C, strain pmr1, active compounds read low",1.02
same,normalized growth,"locus YGL173C, strain kem1, active compounds read low",1.02
same,normalized growth,"locus YGL227W, strain vid30, active compounds read low",1.02
same,normalized growth,"locus YGL240W, strain doc1, active compounds read low",1.03
same,normalized growth,"locus YGL248W, strain PDE1, active compounds read low",1.03
same,normalized growth,"locus YGL253W, strain hxk2, active compounds read low",1
same,normalized growth,"locus YGR078C, strain PAC10, active compounds read low",1.03
same,normalized growth,"locus YGR135W, strain pre9, active compounds read low",1.01
same,normalized growth,"locus YGR229C, strain SMI1, active compounds read low",1.05
same,normalized growth,"locus YGR252W, strain gcn5, active compounds read low",0.651 (active)
same,normalized growth,"locus YHR013C, strain ard1, active compounds read low",1.01
same,normalized growth,"locus YHR027C, strain rpn1, active compounds read low",1
same,normalized growth,"locus YHR030C, strain SLT2, active compounds read low",1 and 0.98
same,normalized growth,"locus YHR079C, strain IRE1 (second series), active compounds read low",1
same,normalized growth,"locus YHR079C, strain IRE1, active compounds read low",0.95
same,normalized growth,"locus YHR129C, strain ARP1, active compounds read low",1.02
same,normalized growth,"locus YHR142W, strain chs7, active compounds read low",1.02
same,normalized growth,"locus YHR200W, strain rpn10, active compounds read low",1
same,normalized growth,"locus YIL066C, strain RNR3, active compounds read low",1.02
same,normalized growth,"locus YIL073C, strain SPO22, active compounds read low",1.03
same,normalized growth,"locus YIL125W, strain kgd1, active compounds read low",1.01
same,normalized growth,"locus YIR030C, strain dcg1, active compounds read low",0.995
same,normalized growth,"locus YJL092W, strain hpr5, active compounds read low",1.02
same,normalized growth,"locus YJL095W, strain BCK1 (second series), active compounds read low",1.01
same,normalized growth,"locus YJL095W, strain BCK1, active compounds read low",1.06 and 0.978
same,normalized growth,"locus YJL115W, strain asf1, active compounds read low",1.02
same,normalized growth,"locus YJL129C, strain trk1, active compounds read low",1.02
same,normalized growth,"locus YJL134W, strain LCB3, active compounds read low",1.02
same,normalized growth,"locus YJL154C, strain vps35, active compounds read low",1.01
same,normalized growth,"locus YJL164C, strain tpk1, active compounds read low",1.01
same,normalized growth,"locus YJL166W, strain qcr8, active compounds read low",1.03
same,normalized growth,"locus YJL168C, strain set2, active compounds read low",0.997
same,normalized growth,"locus YJL187C, strain SWE1 (second series), active compounds read low",1.03
same,normalized growth,"locus YJR043C, strain POL32, active compounds read low",1.2 [resistant] (active)
same,normalized growth,"locus YJR066W, strain TOR1, active compounds read low",0.96

# Reference: PubChem BioAssay AID1159580 (chemical genetic matrix, 2015)
